Experimental data taken from PubChem BioAssay.
Results filed as inconclusive are left out. Active and inactive are the calls of the source.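 Rule for the calls, unless noted: active = viability increase at or above a cutoff of the median across tested compounds plus 3 SD (cut at about 8.5% in these data, passing the limit was not always enough); inconclusive = some gains above the cutoff, reason not given; inactive = the rest.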

Assays:
[1] = reducers of endogenous Her2 protein level, primary screen, SKBR3 breast tumor cells, AlphaScreen, ATP viability (AID 461;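 active = Her2 level under about 52% in both replicate screens, with viability over 70% of control, limit read from the data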;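 for Her2 level: lower value means less Her2 protein in the cells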;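 for viability: percent of carrier control wells set as 100% viability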); conditions: 18-24 h, measured here: SKBR3 viability, ATP luminescence, at 10 µM
[2] = target: Receptor tyrosine-protein kinase erbB-2 (Homo sapiens) (UniProt P04626); assay: as above; conditions: 18-24 h, at 10 µM, stronger effect = lower value
[3] = SK-BR-3 cell growth inhibitors, pilot screen, 24 h, human (AID 572;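 active = viability at or below 10% of carrier control in both of two separate runs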;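 note: compound exposure lasted between 18 and 24 h rather than exactly 24 h; 100% = carrier-treated control wells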); conditions: SK-BR-3 viability, CellTiter-Glo luminescence, at 10 µM, stronger effect = lower value
[4] = HUVEC growth inhibition – cell-based, human, primary screen (AID 575;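 active = viability at or below 30% in both replicate assays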;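 note: 100% = median of untreated cell wells with 0.1% DMSO on each plate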); conditions: HUVEC proliferation, CellTiter-Glo luminescence, 72 h; at 10 µM; stronger effect = lower value
[5] = growth inhibitors of H69AR lung tumor, primary screen, human, duplicate replicates (AID 580;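 active = viability at or under a set limit in both replicates, limit being median viability minus 3 SD, cut at about 48% in these data, passing the limit was not always enough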;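 note: 100% = mean luminescence of untreated wells and 0% = no signal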); conditions: H69AR lung tumor cells viability, ATP luminescence, 72 h; at 10 µM; stronger effect = lower value
[6] = reversal of MRP1-mediated doxorubicin resistance, pilot screen, H69AR cells, doxorubicin co-treatment (AID 601;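 active = viability loss from added drug above about 55%, and viability with drug at most 40%, in both replicates, limit read from the data, passing the limit was not always enough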); conditions: CellTiter-Glo, 72 h, at 10 µM; for differential viability (reversal): stronger effect = higher value
[7] = 384-well plate pilot, post-Golgi transport modulator project, inhibition of yeast transport mutant growth (AID 636; in the data active = inhibition above about 31%); conditions: absorbance 615 nm, about 18 h, stronger effect = higher value
[8] = growth suppression of yeast trafficking mutant, preliminary HTS, modulators of trafficking downstream of Golgi apparatus project, 1536-format plate, OD 615 nm (AID 637; in the data active = inhibition above about 30%); conditions: yeast transport mutant growth, absorbance 615 nm, 18 h; stronger effect = higher value
[9] = OD615 S. cerevisiae growth inhibition, permissive medium, pilot counter-assay, permissive growth control for S. cerevisiae lifespan shortening project (AID 705;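 active = growth inhibition above 25% in both replicates, a cutoff set 3 SD above the mean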); conditions: OD615, 24 h, at 10 µM, stronger effect = higher value
[10] = Restrictive medium S. cerevisiae growth inhibition, OD615, pilot screen of yeast lifespan reduction project, restrictive growth control (AID 706;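 active = growth inhibition above a set limit, 3 SD over mean compound inhibition, in both replicates, cut at about 43% in these data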;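 note: modified DeaD lifespan yeast strain shifted to restrictive glucose medium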); conditions: OD615, 48 h, at 10 µM, stronger effect = higher value
[11] = viability gain of MRP-1-high H69AR cells under doxorubicin, pilot screen, MRP-1 activator project, CellTiter-Glo, duplicate (AID 807); conditions: H69AR viability with doxorubicin, CellTiter-Glo luminescence; at 10 µM; stronger effect = higher value;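 note: compound pretreatment 18-22 h then 72 h combined with doxorubicin; 0% = doxorubicin alone and 100% = vehicle without doxorubicin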
[12] = growth suppression of beta-catenin knockout HCT116, pilot screen, human colon tumor cells (AID 823;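 active = cell viability at or below a set limit in both duplicate runs, the limit being the all-compound median minus 4 SD, cut at about 23% in these data, passing the limit was not always enough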;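 note: 0% = wells killed by 20 µM Hyamine and 100% = untreated DMSO cell wells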); conditions: CellTiter-Glo, 60 h, at 10 µM, stronger effect = lower value
[13] = growth suppression of PTEN-deleted HCT116, pilot screen, cell-based, HCT116 clonal line, CellTiter-Glo (AID 824;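 active = viability at or below 27.92% in each of two runs, the all-compound median minus 4 SD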;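 note: 0% = 20 µM Hyamine control and 100% = vehicle cell control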); conditions: 60 h, at 10 µM, stronger effect = lower value
[14] = inhibitors of the yeast RAM network, pilot screen, dse1pr::URA3 reporter, 5-FOA selection (AID 869;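 active = inhibition over a set limit, the all-compound mean plus 3 SD, in both replicate runs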;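 note: 0% = DMSO wells with no growth and 100% = 10 µM 1-NA-PP1 with full growth; RAM network block rescues cells from 5-FOA so hits raise OD615 growth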); conditions: S. cerevisiae dse1pr::URA3 5-FOA growth, OD615, 2 d; at 10 µM; stronger effect = higher value; strain carries analog-sensitive mutant Cbk1 kinase
[15] = RAM signaling pathway blockade in yeast – S. cerevisiae, Pdr1DBD-CYC8 efflux-inhibited sensitized strain, primary screen (AID 1298;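 active = RAM network inhibition above 8.4% in each of two replicates, 3 SD over the compound average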;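 note: 0% = DMSO untreated cells without growth and 100% = 10 µM 1-NA-PP1 full growth; higher means more yeast growth rescued from 5-FOA killing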); conditions: S. cerevisiae cbk1-as DSE1-URA3 strain, 5-FOA growth OD615, 2 d; at 50 µM; stronger effect = higher value
[16] = H69AR cells + 2 uM doxorubicin, measured here: viability with 2 uM doxorubicin, stronger effect = lower value
[17] = H69AR cells, compound alone cytotoxicity

Chain of Receptor tyrosine-protein kinase erbB-2 (Homo sapiens) (P04626 whole entry, looked up): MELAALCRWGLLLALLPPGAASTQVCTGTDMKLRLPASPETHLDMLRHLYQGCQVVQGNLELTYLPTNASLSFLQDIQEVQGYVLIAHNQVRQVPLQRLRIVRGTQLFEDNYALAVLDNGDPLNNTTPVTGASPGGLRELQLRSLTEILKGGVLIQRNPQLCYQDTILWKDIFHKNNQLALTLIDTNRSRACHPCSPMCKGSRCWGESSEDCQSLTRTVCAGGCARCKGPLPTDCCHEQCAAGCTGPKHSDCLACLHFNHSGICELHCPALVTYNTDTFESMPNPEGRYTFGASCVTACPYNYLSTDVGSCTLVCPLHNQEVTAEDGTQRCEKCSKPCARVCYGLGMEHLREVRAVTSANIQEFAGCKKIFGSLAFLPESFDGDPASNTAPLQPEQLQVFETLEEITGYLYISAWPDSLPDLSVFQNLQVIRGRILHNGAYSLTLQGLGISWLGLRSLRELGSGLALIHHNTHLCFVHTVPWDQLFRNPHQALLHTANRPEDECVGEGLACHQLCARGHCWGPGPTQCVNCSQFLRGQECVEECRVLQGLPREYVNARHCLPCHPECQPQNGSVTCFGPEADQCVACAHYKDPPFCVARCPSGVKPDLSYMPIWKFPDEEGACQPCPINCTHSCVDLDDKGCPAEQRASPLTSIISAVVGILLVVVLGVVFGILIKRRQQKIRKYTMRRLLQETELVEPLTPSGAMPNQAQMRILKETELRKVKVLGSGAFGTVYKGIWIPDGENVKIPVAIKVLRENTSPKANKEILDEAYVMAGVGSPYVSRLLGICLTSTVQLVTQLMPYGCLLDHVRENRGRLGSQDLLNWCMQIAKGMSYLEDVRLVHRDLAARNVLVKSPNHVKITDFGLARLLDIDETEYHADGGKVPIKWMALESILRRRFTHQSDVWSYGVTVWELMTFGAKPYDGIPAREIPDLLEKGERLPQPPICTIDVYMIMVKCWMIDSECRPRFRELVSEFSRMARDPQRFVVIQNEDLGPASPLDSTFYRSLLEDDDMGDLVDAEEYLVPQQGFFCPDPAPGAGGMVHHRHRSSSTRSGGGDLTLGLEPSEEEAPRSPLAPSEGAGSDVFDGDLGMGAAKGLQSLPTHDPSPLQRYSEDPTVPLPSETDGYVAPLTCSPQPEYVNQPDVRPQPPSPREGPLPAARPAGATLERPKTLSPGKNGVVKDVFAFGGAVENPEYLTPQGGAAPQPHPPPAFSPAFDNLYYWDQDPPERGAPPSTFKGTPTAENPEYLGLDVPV

SMILES	viability [1] [%]	Her2 level [2]	viability [3]	viability [4]	viability [5]	differential viability (reversal) ([6]; H69AR cells + 2 uM doxorubicin)	viability [6, 16] [%]	viability [6, 17] [%]	inhibition [7]	inhibition [8]	growth inhibition [9]	growth inhibition [10]	viability increase [11]	viability [12]	viability [13]	inhibition [14]	RAM network inhibition [15]
CCCCN(C)C(=O)c1cn(C)c2ccc(S(=O)(=O)N(C)C)cc2c1=O	96	102% (inactive)	96% (inactive)	102% (inactive)	102% (inactive)	6.23% (inactive)	95.5	102	0.13% (inactive)	-4.5% (inactive)	-3.25% (inactive)	3.02% (inactive)	0.32% (inactive)	100% (inactive)	108% (inactive)	0.805% (inactive)	2.99% (inactive)
CCN(CC)C1CCCCC1NS(=O)(=O)c1ccc(Cl)cc1 (stereo unspecified)	104	116% (inactive)	104% (inactive)	90.8% (inactive)	101% (inactive)	13.1% (inactive)	87.8	101	-3.6% (inactive)	3.28% (inactive)	-12% (inactive)	-3.99% (inactive)	-1.53% (inactive)	86.5% (inactive)	92.6% (inactive)	1.03% (inactive)	5.81% (inactive)
Cn1c(=O)[nH]c(=O)c2c1nc(N1CCCCC1)n2CCSc1ncccn1	101	89.5% (inactive)	101% (inactive)	102% (inactive)	88.8% (inactive)	-3.65% (inactive)	92.5	88.8	-3.2% (inactive)	0.83% (inactive)	1.54% (inactive)	-4.51% (inactive)	1.1% (inactive)	101% (inactive)	103% (inactive)	2.44% (inactive)	-0.42% (inactive)
CCCOc1ccc2ccccc2c1/C=N/n1cnnc1	93	91% (inactive)	93% (inactive)	66.7% (inactive)	72.3% (inactive)	3.08% (inactive)	69.2	72.3	-3.08% (inactive)	2.67% (inactive)	-0.81% (inactive)	6.62% (inactive)	-5.76% (inactive)	92.4% (inactive)	80.9% (inactive)	-0.575% (inactive)	-1.74% (inactive)
O=C(c1cccs1)N1CCc2ccccc21	110	82% (inactive)	110% (inactive)	83% (inactive)	94% (inactive)	14.6% (inactive)	79.5	94	-5.47% (inactive)	0.97% (inactive)	1.98% (inactive)	1.57% (inactive)	-1.9% (inactive)	96.3% (inactive)	95.8% (inactive)	1.48% (inactive)	1.66% (inactive)
O=C(CCCn1c(=O)c2sccc2n(Cc2cc(=O)n3ccccc3n2)c1=O)NCc1ccco1	82.5	126% (inactive)	82.5% (inactive)	87.7% (inactive)	77% (inactive)	-2.97% (inactive)	80	77	3.59% (inactive)	-4.33% (inactive)	-9.24% (inactive)	-2.77% (inactive)	-1.87% (inactive)	91.3% (inactive)	99.3% (inactive)	-0.225% (inactive)	0.21% (inactive)
Cc1cccc(-n2ncc3c(NCCCn4ccnc4)ncnc32)c1	91.5	93.5% (inactive)	91.5% (inactive)	111% (inactive)	88.6% (inactive)	3.66% (inactive)	84.9	88.6	2.13% (inactive)	-3.67% (inactive)	-2.31% (inactive)	-0.87% (inactive)	-0.65% (inactive)	92.9% (inactive)	99.5% (inactive)	1.1% (inactive)	-0.32% (inactive)
COc1cc2c(cc1OC)C(C)N(C(=O)Cn1ncc3c1-c1ccccc1OC3)CC2 (stereo unspecified)	90.5	104% (inactive)	90.5% (inactive)	111% (inactive)	87.2% (inactive)	0.365% (inactive)	86.9	87.2	-2.31% (inactive)	2.33% (inactive)	-9.09% (inactive)	-8.14% (inactive)	-2.56% (inactive)	89.5% (inactive)	89.8% (inactive)	0.41% (inactive)	1.88% (inactive)
CCN(CC)S(=O)(=O)c1ccc2oc(C(=O)N3CCOCC3)c(C)c2c1	79.5	101% (inactive)	79.5% (inactive)	106% (inactive)	96.5% (inactive)	-0.525% (inactive)	97	96.5	0.67% (inactive)	-4.84% (inactive)	-6.28% (inactive)	-17.5% (inactive)	0.12% (inactive)	93.7% (inactive)	98.8% (inactive)	-0.09% (inactive)	-0.22% (inactive)
O=C(CCn1c(=O)oc2ccccc21)NCCN1CCOCC1	104	120% (inactive)	104% (inactive)	93.4% (inactive)	85.9% (inactive)	-3.67% (inactive)	89.6	85.9	0.8% (inactive)	-6.5% (inactive)	-9.38% (inactive)	-6.78% (inactive)	-1.28% (inactive)	107% (inactive)	101% (inactive)	2.63% (inactive)	4.16% (inactive)
COc1ccc(S(=O)(=O)Nc2ccc(F)c(Cl)c2)cc1OC	97.5	93.5% (inactive)	97.5% (inactive)	106% (inactive)	96.6% (inactive)	4.3% (inactive)	92.3	96.6	-2.21% (inactive)	-10.2% (inactive)	-15.3% (inactive)	4.31% (inactive)	-1.4% (inactive)	86.3% (inactive)	87.6% (inactive)	0.595% (inactive)	1.81% (inactive)
Cc1ccc(C)c(S(=O)(=O)n2cnc3ccccc32)c1	96.5	87.5% (inactive)	96.5% (inactive)	109% (inactive)	99% (inactive)	7.94% (inactive)	91.1	99	-0.13% (inactive)	30.2% (active)	-18% (inactive)	-20.2% (inactive)	0.98% (inactive)	95.2% (inactive)	97.6% (inactive)	2.08% (inactive)	2.15% (inactive)
COc1ccc(-c2nc(CSCC(=O)N3CCc4ccccc4C3)c(C)o2)cc1OC	88.5	69.5% (inactive)	88.5% (inactive)	93.8% (inactive)	92.6% (inactive)	0.215% (inactive)	92.4	92.6	-0.38% (inactive)	-0.5% (inactive)	13.3% (inactive)	33.4% (inactive)	-3.15% (inactive)	93.9% (inactive)	89.8% (inactive)	-0.395% (inactive)	3.92% (inactive)
Cc1occc1C(=O)N1CCN(c2ncccn2)CC1	87	118% (inactive)	87% (inactive)	99.6% (inactive)	95.8% (inactive)	8.91% (inactive)	86.9	95.8	2.56% (inactive)	-5.83% (inactive)	-15.2% (inactive)	-1.04% (inactive)	-0.73% (inactive)	101% (inactive)	91.9% (inactive)	1.98% (inactive)	1.89% (inactive)
O=C(CCn1c(=O)oc2ccccc21)NCc1ccco1	106	115% (inactive)	106% (inactive)	89.9% (inactive)	91% (inactive)	10% (inactive)	81	91	-3.47% (inactive)	-5.17% (inactive)	-2.37% (inactive)	-2.52% (inactive)	-1.66% (inactive)	102% (inactive)	99.4% (inactive)	2.08% (inactive)	2.93% (inactive)
CCOC(=O)c1ccc(-n2c(C)nc3c(cnn3-c3ccccc3C)c2=O)cc1	94	108% (inactive)	94% (inactive)	117% (inactive)	98.1% (inactive)	-3.79% (inactive)	102	98.1	-0.8% (inactive)	-3.93% (inactive)	2.42% (inactive)	2.89% (inactive)	-0.28% (inactive)	94.4% (inactive)	91% (inactive)	1.17% (inactive)	2.95% (inactive)
CCCc1nnc(NC(=O)NCCN2C(=O)C3C4C=CC(C4)C3C2=O)s1 (stereo unspecified)	110	121% (inactive)	110% (inactive)	96.6% (inactive)	97.8% (inactive)	5.61% (inactive)	92.2	97.8	1.87% (inactive)	-13% (inactive)	-2.99% (inactive)	6.19% (inactive)	-0.68% (inactive)	101% (inactive)	101% (inactive)	-0.135% (inactive)	3.27% (inactive)
COc1ccc(C(=O)c2ccc(OC)c(N)c2)cc1N	119	86% (inactive)	119% (inactive)	49% (inactive)	16.9% (active)	-46.3% (inactive)	63.2	16.9	1.3% (inactive)	-1.31% (inactive)	-20% (inactive)	-17.8% (inactive)	-6.12% (inactive)	15.2% (active)	17% (active)	2.53% (inactive)	2.22% (inactive)
